About 7,900 targets were measured; listed, in parts, are those with a hit and a random draw of the rest. About 0.6% of all pairs of compound and target were hits.
How the values were obtained:
Assay in all cases: log2 fold change, soluble protein after heating vs DMSO (PISA); higher = thermal stabilisation; K562 cells, 10 uM, 30 min; active = over 0.2 and 3.5 SD of the protein, either way, in both replicates (recomputed)
[1] = compound: C1=CC=C(C=C1)[C@H](COC2=CC3=C(C=C2)NC(=O)N3)NC(=O)C4=CC=CN(C4=O)CC5=CC(=C(C=C5)F)F
In short: (§1)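 K562 cells (2×10^6 cells/mL) were treated with 10 μM compound for 30 min, and aliquots were heated for 3 min over 48°C-58°C. Pooled aliquots were extracted in PBS with 0.5% NP-40 at 4°C, and the supernatant after 21,000xg for 90 min was measured by TMTpro 16plex LC-MS/MS with channel sums equalised. Reported thermal stability, relative to control samples and from duplicates, is a log2 fold change.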

[2] = compound: CC1=C(SC2=C1C(=N[C@H](C3=NN=C(N32)C)CC(=O)N)C4=CC=C(C=C4)Cl)C
In short: as §1

[3] = compound: CC1=C2C(=CC=C1)N=C(N(C2=O)C3=CC=CC=C3C)CN4C=NC5=C(N=CN=C54)N
In short: as §1

[4] = compound: Cc1sc2c(c1C)C(c1ccc(Cl)cc1)=N[C@@H](CC(=O)OC(C)(C)C)c1nnc(C)n1-2
In short: as §1

[5] = compound: c1ccc([C@@H]2C[C@H]2NC2CCNCC2)cc1
In short: as §1

Measured: log2 fold change

CDC42SE1 (UniProt Q9NRR8)
Sequence of UniProt Q9NRR8 (Q9NRR8 whole entry, looked up): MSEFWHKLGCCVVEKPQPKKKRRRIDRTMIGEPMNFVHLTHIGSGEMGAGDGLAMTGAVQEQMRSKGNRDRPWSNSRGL
inactive: [1] -0.151 | [2] 0.016 | [3] 0.088 | [4] -0.076 | [5] -0.007

CERT isoform 3 (UniProt Q9Y5P4)
Sequence of UniProt Q9Y5P4 (Q9Y5P4 whole entry, looked up): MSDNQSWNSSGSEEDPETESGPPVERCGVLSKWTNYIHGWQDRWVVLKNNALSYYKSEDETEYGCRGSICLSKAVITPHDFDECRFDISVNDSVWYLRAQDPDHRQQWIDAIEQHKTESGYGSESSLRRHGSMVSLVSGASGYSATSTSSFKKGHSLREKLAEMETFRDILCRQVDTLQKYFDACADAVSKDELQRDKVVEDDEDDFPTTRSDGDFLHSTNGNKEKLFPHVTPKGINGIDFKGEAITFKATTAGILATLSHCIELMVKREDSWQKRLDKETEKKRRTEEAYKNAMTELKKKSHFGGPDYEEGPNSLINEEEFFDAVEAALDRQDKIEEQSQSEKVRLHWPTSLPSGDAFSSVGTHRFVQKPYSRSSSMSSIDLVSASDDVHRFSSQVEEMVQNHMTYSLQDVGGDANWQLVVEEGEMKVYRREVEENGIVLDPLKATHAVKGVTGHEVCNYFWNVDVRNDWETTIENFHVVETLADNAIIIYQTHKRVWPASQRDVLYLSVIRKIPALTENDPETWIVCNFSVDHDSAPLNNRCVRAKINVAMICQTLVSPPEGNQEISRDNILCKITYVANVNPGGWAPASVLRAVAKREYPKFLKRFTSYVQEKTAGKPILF
inactive: [1] 0.102 | [2] 0.029 | [3] 0.066 | [4] 0.14 | [5] -0.028

CLCN7 (UniProt P51798)
Sequence of UniProt P51798 (P51798 whole entry, looked up): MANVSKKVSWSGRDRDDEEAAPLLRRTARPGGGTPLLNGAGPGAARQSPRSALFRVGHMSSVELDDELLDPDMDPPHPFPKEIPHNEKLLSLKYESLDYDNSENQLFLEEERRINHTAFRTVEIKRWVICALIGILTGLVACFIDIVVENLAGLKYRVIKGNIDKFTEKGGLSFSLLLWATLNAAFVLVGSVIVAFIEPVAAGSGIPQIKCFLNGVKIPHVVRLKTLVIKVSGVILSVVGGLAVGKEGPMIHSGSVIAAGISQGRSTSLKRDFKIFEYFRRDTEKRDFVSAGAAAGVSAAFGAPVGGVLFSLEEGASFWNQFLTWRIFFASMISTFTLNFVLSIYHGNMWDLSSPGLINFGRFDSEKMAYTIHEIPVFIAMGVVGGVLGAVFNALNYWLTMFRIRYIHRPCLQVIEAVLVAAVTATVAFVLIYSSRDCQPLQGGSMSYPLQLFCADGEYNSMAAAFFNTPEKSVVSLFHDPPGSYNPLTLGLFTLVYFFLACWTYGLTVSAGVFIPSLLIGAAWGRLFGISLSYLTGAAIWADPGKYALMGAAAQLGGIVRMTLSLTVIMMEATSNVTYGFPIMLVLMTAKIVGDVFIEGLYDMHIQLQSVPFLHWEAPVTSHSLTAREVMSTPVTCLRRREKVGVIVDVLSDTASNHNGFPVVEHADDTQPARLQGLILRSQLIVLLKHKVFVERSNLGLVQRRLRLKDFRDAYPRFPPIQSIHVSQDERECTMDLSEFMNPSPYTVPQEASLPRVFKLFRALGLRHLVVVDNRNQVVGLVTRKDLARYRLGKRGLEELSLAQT
inactive: [1] -0.018 | [2] 0.024 | [3] -0.054 | [4] 0.024 | [5] -0.032

CHP1 (UniProt Q99653)
Sequence of UniProt Q99653 (Q99653 whole entry, looked up): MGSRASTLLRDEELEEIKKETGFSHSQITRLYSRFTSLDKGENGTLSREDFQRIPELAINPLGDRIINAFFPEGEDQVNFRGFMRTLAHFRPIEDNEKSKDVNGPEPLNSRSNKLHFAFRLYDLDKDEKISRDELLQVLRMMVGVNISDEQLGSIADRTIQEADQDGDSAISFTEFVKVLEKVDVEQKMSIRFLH
inactive: [1] 0.022 | [2] 0.016 | [3] -0.058 | [4] -0.057 | [5] -0.015

CHEK1 (UniProt O14757)
inactive: [1] 0.006 | [2] 0.065 | [3] 0.087 | [4] 0.025 | [5] 0.01

CA8 (UniProt P35219)
Sequence of UniProt P35219 (P35219 whole entry, looked up): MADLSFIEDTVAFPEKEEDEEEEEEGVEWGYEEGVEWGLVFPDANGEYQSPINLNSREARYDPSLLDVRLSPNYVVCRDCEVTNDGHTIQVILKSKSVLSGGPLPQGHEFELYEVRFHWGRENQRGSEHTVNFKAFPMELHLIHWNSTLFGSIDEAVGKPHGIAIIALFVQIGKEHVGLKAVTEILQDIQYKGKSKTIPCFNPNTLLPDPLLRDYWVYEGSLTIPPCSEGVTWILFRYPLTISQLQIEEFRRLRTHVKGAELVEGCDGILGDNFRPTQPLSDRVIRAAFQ
inactive: [1] 0.006 | [2] 0.059 | [3] 0.052 | [4] 0.025 | [5] -0.045

CLUH (UniProt O75153)
Sequence of UniProt O75153 (O75153 whole entry, looked up): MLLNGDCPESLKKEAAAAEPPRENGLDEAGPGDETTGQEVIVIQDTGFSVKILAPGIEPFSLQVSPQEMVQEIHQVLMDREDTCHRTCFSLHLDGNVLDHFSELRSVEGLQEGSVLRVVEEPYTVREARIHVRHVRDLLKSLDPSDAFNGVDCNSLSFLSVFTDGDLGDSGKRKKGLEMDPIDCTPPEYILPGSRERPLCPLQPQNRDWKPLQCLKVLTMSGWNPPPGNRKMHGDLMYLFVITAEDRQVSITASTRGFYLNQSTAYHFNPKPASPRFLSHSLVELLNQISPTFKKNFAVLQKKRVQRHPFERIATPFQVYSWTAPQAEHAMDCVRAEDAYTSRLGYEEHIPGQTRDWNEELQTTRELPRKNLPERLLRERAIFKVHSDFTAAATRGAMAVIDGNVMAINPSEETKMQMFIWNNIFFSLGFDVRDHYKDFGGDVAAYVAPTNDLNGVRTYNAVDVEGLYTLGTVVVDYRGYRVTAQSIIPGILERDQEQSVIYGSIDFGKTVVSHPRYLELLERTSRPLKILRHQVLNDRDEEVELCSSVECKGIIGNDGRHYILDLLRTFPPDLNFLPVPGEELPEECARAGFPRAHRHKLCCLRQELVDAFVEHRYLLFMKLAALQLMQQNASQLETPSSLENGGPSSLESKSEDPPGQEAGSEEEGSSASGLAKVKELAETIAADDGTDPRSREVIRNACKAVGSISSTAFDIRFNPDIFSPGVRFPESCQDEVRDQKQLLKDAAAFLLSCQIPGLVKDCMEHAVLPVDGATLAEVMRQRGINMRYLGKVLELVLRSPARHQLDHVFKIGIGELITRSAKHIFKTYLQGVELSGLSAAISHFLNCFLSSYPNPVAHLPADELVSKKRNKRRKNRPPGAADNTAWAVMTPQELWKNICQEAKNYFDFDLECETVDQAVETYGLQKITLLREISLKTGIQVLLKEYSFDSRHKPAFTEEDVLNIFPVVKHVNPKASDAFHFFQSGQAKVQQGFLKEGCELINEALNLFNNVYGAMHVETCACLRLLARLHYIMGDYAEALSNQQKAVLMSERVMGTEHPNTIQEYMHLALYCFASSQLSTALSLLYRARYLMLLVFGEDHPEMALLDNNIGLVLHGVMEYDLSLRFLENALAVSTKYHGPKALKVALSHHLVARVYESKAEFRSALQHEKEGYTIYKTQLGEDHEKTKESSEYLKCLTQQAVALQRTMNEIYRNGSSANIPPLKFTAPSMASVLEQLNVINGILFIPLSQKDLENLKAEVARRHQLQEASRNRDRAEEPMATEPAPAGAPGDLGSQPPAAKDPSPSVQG
inactive: [1] -0.05 | [2] 0.027 | [3] 0.086 | [4] -0.016 | [5] -0.052

CIZ1 (UniProt Q9ULV3)
Sequence of UniProt Q9ULV3 (Q9ULV3 whole entry, looked up): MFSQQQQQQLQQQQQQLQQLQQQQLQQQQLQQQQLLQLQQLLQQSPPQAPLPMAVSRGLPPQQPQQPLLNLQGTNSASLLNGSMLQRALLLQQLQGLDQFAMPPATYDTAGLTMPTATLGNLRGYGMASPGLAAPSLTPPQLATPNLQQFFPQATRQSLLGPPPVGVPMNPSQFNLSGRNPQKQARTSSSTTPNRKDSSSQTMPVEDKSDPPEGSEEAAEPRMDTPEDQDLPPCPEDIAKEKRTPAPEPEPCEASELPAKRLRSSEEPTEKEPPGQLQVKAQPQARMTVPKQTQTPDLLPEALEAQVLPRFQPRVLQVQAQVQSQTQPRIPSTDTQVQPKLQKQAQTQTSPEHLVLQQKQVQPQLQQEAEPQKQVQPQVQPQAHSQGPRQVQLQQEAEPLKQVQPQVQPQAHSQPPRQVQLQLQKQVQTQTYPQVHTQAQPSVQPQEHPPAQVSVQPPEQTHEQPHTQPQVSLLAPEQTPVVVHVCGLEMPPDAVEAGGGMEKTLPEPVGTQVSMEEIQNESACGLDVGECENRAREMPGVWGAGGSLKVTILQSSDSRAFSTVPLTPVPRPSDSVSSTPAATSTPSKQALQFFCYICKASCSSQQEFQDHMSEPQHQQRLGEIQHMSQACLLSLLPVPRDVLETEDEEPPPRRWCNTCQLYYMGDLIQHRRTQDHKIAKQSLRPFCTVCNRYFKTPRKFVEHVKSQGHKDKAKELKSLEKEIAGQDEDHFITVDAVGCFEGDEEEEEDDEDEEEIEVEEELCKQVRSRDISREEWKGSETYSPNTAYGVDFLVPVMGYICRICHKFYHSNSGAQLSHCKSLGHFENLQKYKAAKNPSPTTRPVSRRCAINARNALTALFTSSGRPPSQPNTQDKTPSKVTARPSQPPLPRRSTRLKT
inactive: [1] 0.021 | [2] 0.047 | [3] 0.025 | [4] 0.062 | [5] 0.029

CLPX (UniProt O76031)
Sequence of UniProt O76031 (O76031 whole entry, looked up): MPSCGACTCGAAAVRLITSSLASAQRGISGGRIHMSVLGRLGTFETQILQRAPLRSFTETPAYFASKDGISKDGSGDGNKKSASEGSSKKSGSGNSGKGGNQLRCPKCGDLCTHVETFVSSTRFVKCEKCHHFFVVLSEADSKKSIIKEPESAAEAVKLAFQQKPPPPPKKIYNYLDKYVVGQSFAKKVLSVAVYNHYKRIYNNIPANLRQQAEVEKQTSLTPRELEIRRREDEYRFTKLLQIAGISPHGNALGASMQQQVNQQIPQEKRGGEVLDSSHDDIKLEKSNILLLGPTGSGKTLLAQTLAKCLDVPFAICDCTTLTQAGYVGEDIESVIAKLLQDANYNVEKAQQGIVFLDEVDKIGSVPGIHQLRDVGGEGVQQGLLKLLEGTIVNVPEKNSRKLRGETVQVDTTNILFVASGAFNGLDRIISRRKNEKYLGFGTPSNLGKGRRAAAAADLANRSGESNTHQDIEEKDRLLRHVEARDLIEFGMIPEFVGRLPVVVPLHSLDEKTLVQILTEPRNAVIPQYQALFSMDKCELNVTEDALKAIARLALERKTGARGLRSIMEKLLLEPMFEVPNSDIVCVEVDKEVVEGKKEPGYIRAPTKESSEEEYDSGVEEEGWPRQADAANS
inactive: [1] 0.011 | [2] -0.02 | [3] 0.013 | [4] -0.035 | [5] 0.048
